# Biological target: C9orf93
# Experiment: pooled miR-30 sensor sort-seq; sequence = guide strand
# Details: shRNA
row,Sequence,sensor-assay potency score (higher = more potent)
1,TTAACTCTTTATTAACATCAGC,-1.03
2,TTGTCTTTGCTTGAAGTTCTGA,0.0324
3,TTAATTGTACTGTTAACTCTTC,-0.0565
4,TTCCTTTCTAGCAACAGCTAGG,-0.694
5,TTTGCTTCTGCAACGATGCTGT,0.756
6,TTGAATGGTCTCGTGATCCTAT,0.611
7,TTTAGTGTGAGAGTCTATCTTC,0.39
8,TAAACAACGCAACTGCTCCTTT,0.206
9,TTTGGTAAAGGTGTCTTCCTGA,0.821
10,TTGGTTGTTATTTCTAACTTTT,-0.955
11,TTGCACAGCAGTATCTTGCTCC,0.17

# Biological target: CA4
# Experiment: as above
# Details: shRNA
row,Sequence,sensor-assay potency score (higher = more potent)
1,TTTTTTGTCCACCTTTGCCTTG,-1.1
2,TTCCTTGTCGTAGTACAGCTTC,-0.302
3,TTGGACAGTCCACGTTTGCTTC,-0.84
4,AATTTCGTCTTCAGGGTCCTGG,0.0795
5,TGTCTGTTCCTTGTCGTAGTAC,-0.69

# Reference: the OligoGym collection
